Results on 104 compounds are retold here after PubChem BioAssay AID1814 (Broad Institute, 2009).

Each structure is given as a SMILES string. About 22,000 (7.3%) of roughly 300,000 compounds were called active. Roughly 2% stayed inconclusive and do not appear here. Only a selection was taken, and actives are over-represented in it overall. Values without a mark were called inactive. Cut-off read from the data, not from the text of the source: active = activity score below about -60%; inconclusive = mostly about -28% to -61%; inactive = positive scores.

This test is described as follows: Activators via SNCA 5'UTR binding, MLPCN (AID 1814). The conditions noted are these: alpha-synuclein 5'UTR reporter, activators screen; active compounds read low; tested at 7.5 µM.
Turning to `C/C(=N\Nc1nc2ccccc2[nH]1)c1cccs1`, the activity score is -116% (active).

`Cc1ccc(NC(=O)Nc2ccccc2)c(Br)c1`: the activity score was -192% (active).

Regarding `CCCc1ccc(-c2csc(NC(=O)Cc3cccs3)n2)cc1`, the activity score is -66.4% (active).

Consider `Cc1ccc(NC(=S)Nc2ncccc2C)c(C)c1`, for which the activity score is -199% (active).

`CN1CCN(NC(=O)Nc2ccc(Br)cc2)CC1`: the activity score is -64.9% (active).

Take `Cc1cc(SCC(=O)NCCN2C(=O)CSC2=O)nc2ccccc12`: the activity score is -74.6% (active).

Regarding `O=C(c1cc(-c2ccc(O)cc2)on1)N1CCCc2ccccc21`, the activity score is -95.6% (active).

Turning to `CC(C)CC(=O)N/C(N)=N/c1nc2ccccc2s1`, the activity score was -93.4% (active).

`CN(C)S(=O)(=O)c1ccc2oc(SCC(=O)Nc3ccccc3F)nc2c1`: the activity score was -147% (active).

Turning to `N#Cc1ccccc1NC(=O)c1ccc2c(c1)OCO2`, the activity score was -87.9% (active).

As to `CCN(CC)c1ccc(/C=N/NC(=O)c2cnccn2)c(O)c1`, the activity score was 72.3%.

`O=C(COc1ccccc1)Nc1ccc(F)cc1`: the activity score was -69.2% (active).

On to `COc1ccc2nc(N3CCN(C(=O)c4ccc([N+](=O)[O-])o4)CC3)sc2c1`, for which the activity score was -160% (active).

With `O=C(c1ccco1)N1CCN(C(=O)c2cc(-c3ccccc3F)no2)CC1`, the activity score is -156% (active).

In the case of `CC(C)(C)c1ccc(/C=C2\SC(=O)N=C2N)cc1`, the activity score is -78.7% (active).

`CN(C)S(=O)(=O)N1CCC(Oc2cccc(C(=O)NCCCC3CCCC3)c2)CC1`: the activity score was -70.6% (active).

On to `COc1cc(OC)cc(C(=O)Nc2ccc(-c3nc4ccccc4o3)c(O)c2)c1`, for which the activity score is -61.8% (active).

Take `O=C(NC1CCCCCCC1)c1cccs1`: the activity score is -77.8% (active).

On to `CCOC(=O)c1cccc(NC(=O)c2ccc(F)cc2F)c1`, for which the activity score was -127% (active).

Turning to `CCOC(=O)c1c(C)[nH]c(C2=NNC(=NC(C)COC)SC2)c1C` (centres undefined), the activity score was -98.9% (active).

In the case of `Cc1ccc(NC(=O)c2csc3c2CCCC3)cc1`, the activity score was -158% (active).

With `C=CCc1c(C)nc2cc(-c3ccccc3)[nH]n2c1=O`, the activity score is -102% (active).

Turning to `O=C(CSCc1ccccc1)Nc1ccccc1`, the activity score is -126% (active).

As to `CN1CCN(CCCNC(=O)c2ccc(/C=C3\Oc4ccccc4N(Cc4ccc(Cl)cc4)C3=O)cc2)CC1`, the activity score is 96.5%.

Turning to `NC(=O)c1sc2nc3c(c(-c4ccccc4)c2c1N)CCC3`, the activity score was 56.2%.

Consider `Cc1nc(C)c(-c2csc(NCCc3ccccc3)n2)s1`, for which the activity score is -84.7% (active).

Consider `Cc1cc(=O)oc2cc(OCC3CC(c4ccccc4Cl)=NO3)ccc12` (centres undefined), for which the activity score was -132% (active).

Turning to `O=C(Nc1cccc(Br)c1)c1ccc2snnc2c1`, the activity score is -93% (active).

Turning to `Oc1c(Br)cccc1/C=N/Nc1c(F)c(F)c(F)c(F)c1F`, the activity score is -72.3% (active).

`S=C(NCCC1=CCCCC1)Nc1ccccc1`: the activity score was -122% (active).

With `Cc1nonc1NC(=O)CSc1nc2ccccc2cc1C#N`, the activity score is -91.1% (active).

On to `Cc1cccc(N(CC(=O)Nc2ccc(-c3nc4ccc(C)cc4s3)cc2)S(C)(=O)=O)c1`, for which the activity score was -159% (active).

`COc1cc(/C=N/Nc2nc3ccccc3s2)ccc1O`: the activity score is -82.9% (active).

Turning to `Cc1ccc2nc(-c3ccc(NC(=O)CN(C)S(=O)(=O)c4ccccc4)cc3)sc2c1`, the activity score is -67.2% (active).

`Cc1ccc(OCc2cc(C(=O)N(C)CCc3ccccc3)no2)cc1C`: the activity score was -115% (active).

Consider `CC(=O)Nc1ccc(-c2nc3ccccc3o2)cc1`, for which the activity score was -91.4% (active).

With `O=C(/C=C/c1ccc(N2CCOCC2)cc1)c1ccccc1`, the activity score was -152% (active).

For `COc1ccccc1N1CCN(/N=C/c2ccc(O)cc2O)CC1`, the activity score is -147% (active).

As for `CC(=O)c1ccc(NC(=O)CSC(=S)N2CCCC2)cc1`, the activity score is -76.2% (active).

For the compound `CSc1cccc(NC(=S)N(C(C)C)C(C)c2ccccn2)c1` (centres undefined), the activity score is -66.1% (active).

`Cc1csc(NC(=O)CSc2nnc(-c3cccnc3)o2)n1`: the activity score was -101% (active).

With `CC1(C)C2CC=C(/C=N/NC(=O)c3ccc(Cl)cc3)C1C2` (centres undefined), the activity score is -63.4% (active).

With `COc1c(C)c2c(c(O)c1C/C=C(\C)CCC(=O)O)C(=O)OC2`, the activity score is 76.6%.

With `Cc1cccc(NC(=O)c2ccc3ccccc3n2)n1`, the activity score was -103% (active).

On to `CCS(=O)(=O)C1=NSC2=NC(=O)/C(=C\c3cc(C)n(-c4cccc(OC)c4)c3C)C(=N)N21`, for which the activity score is -130% (active).

Turning to `COCCN(C(=O)c1ccco1)c1nnc(-c2ccc(OC)cc2)s1`, the activity score is -68.7% (active).

On to `O=C(/C=C/c1ccc2c(c1)OCCO2)c1ccc(O)cc1`, for which the activity score was -260% (active).

For `CCN(CC)C(=O)CSc1nc2ccccc2o1`, the activity score was -63.8% (active).

On to `CCCNC(=O)c1c(Cl)cnn1-c1ccc(C)cc1`, for which the activity score was -137% (active).

For the compound `O=C(Nc1cc(C(F)(F)F)ccc1Cl)c1cc2nc3c(c(C(F)(F)F)n2n1)CCCC3`, the activity score was -243% (active).

For the compound `Cc1cc(-n2nc(C)cc2C)n2ncc(-c3ccccc3)c2n1`, the activity score was -73.6% (active).

In the case of `COC(=O)C1C(=O)c2c([nH]c(C(=O)OCCSC)c2C)CC1C` (centres undefined), the activity score is -117% (active).

`CCN1CCN(c2ccc(NC(=O)c3cnccn3)cc2)CC1`: the activity score was -97.4% (active).

`CSc1ccccc1NC(=O)c1cnc2sc(C)cn2c1=O`: the activity score is -129% (active).

For the compound `Cn1nc(C(F)(F)F)cc1-c1ccc(/C=C(\C#N)C(=O)c2cccc(C(F)(F)F)c2)s1`, the activity score was -76.5% (active).

As for `C=CCSc1nnc(NC(=O)c2ccc(NC(C)=O)cc2)s1`, the activity score was -64.4% (active).

On to `NS(=O)(=O)c1ccc(NC(=S)NC(=O)c2cccc(Br)c2)cc1`, for which the activity score was -61.6% (active).

On to `O=C(CSc1nnc2ccccn12)c1ccccc1`, for which the activity score is -81.7% (active).

For the compound `CCC(=O)Nc1nc2ccccc2n1Cc1ccccc1C`, the activity score is 65.5%.

Regarding `C=CCNC(=O)/C=C/c1ccc(C(C)C)cc1`, the activity score was -129% (active).

As to `CC(C)c1ccc(Nc2ncccc2C#N)cc1`, the activity score is -111% (active).

With `Cc1cc(C)c2nc3nc(C)cc(C)c3c(N)c2c1`, the activity score was -190% (active).

Turning to `O=C(Cc1cccc2ccccc12)NNC(=O)Nc1ccc(Cl)cc1`, the activity score is -112% (active).

In the case of `Cc1ccc(NC(=O)c2oc3ccccc3c2C)c([N+](=O)[O-])c1`, the activity score is -101% (active).

On to `COc1ccc(C2=NN(C(C)=O)C(c3ccccc3)C2)cc1` (centres undefined), for which the activity score was -63.9% (active).

Turning to `C/C(=N\Nc1ncc(Cl)cc1Cl)c1cccs1`, the activity score is -91.6% (active).

Consider `O=C(Cc1ccccc1)NCc1ccc(F)cc1`, for which the activity score is -66.4% (active).

`Cc1sc(NC(=O)C2=COCCO2)c(C#N)c1C`: the activity score is -110% (active).

In the case of `COc1ccc(C(=O)Nc2sc(C)c(C)c2CN2CCOCC2)cc1`, the activity score was -83.7% (active).

Take `COC(=O)c1sc(N2CCN(Cc3ccccc3)CC2)nc1N`: the activity score is -67.9% (active).

Consider `CCCOc1ccccc1C1CC(=O)Nc2cc3c(cc21)OCO3` (centres undefined), for which the activity score was 111%.

As for `O=[N+]([O-])c1ccccc1S(=O)(=O)Nc1cccc2cccnc12`, the activity score was 59.9%.

Take `COc1ccc2ccccc2c1CNCc1ccccn1`: the activity score was -104% (active).

With `Cc1ccc(-c2cc(C(=O)NCc3cn(C)nc3C)c3cc(Br)ccc3n2)cc1`, the activity score is -87.5% (active).

In the case of `CN(C)CCCN(C(=O)c1ccc(S(=O)(=O)N2CCCCCC2)cc1)c1nc2ccc(Br)cc2s1`, the activity score is 75.3%.

Consider `COc1ccc(C2=NOC(C(=O)NCc3ccco3)C2)cc1OC` (centres undefined), for which the activity score was 51.4%.

In the case of `COc1ccc(N=C(C)c2sc3ccccc3c2O)cc1`, the activity score is -125% (active).

On to `CC(=O)c1cc(C#N)c(SCC(=O)C(C)(C)C)nc1C`, for which the activity score was -148% (active).

As for `CCN1CCN(c2cc3nc(C)n(Cc4ccccc4)c(=O)c3cc2NC(=O)c2ccccc2F)CC1`, the activity score was 65.1%.

`COc1ccc(Cn2c(-c3ccc(Cl)cc3)c[n+]3ccccc23)cc1`: the activity score was -155% (active).

Consider `COc1ccc2oc(C(=O)NCc3ccco3)c(C)c2c1`, for which the activity score is -92.6% (active).

Consider `CC1CCC(NC(=O)c2ccc(N3CCCC3=O)cc2)CC1` (centres undefined), for which the activity score was -64.3% (active).

Regarding `COC(=O)c1ccc(/C=N/N2C(C)CCCC2C)cc1` (centres undefined), the activity score is -172% (active).

As to `CC12CN3CCN(CC(C3)/C1=N\NC(=O)c1ccccc1N)C2`, the activity score is -83.3% (active).

In the case of `Cc1cccc(-c2noc(-c3ccc(F)cc3)n2)c1`, the activity score is -101% (active).

Take `NS(=O)(=O)c1ccc(N=Nc2c(O)[nH]c3ccc(Br)cc23)cc1`: the activity score is -119% (active).

In the case of `O=C(c1cc(-c2ccccc2O)on1)N1CCCC1`, the activity score is -142% (active).

In the case of `COc1ccc(-c2ccc3nnc(SCC(=O)Nc4ccc(NC(C)=O)cc4)n3n2)cc1`, the activity score was -81.8% (active).

Take `CC1CCc2c(sc3nc4n(c(=O)c23)CCS4)C1` (centres undefined): the activity score is -71.6% (active).

Consider `COCc1cc(C)nc(SCC(=O)Nc2cccc(C)c2)c1C#N`, for which the activity score was -67.6% (active).

On to `CC(=C/c1ccccc1)/C=N/NC(=O)c1cc(C)oc1C`, for which the activity score was -125% (active).

As for `COc1ccc(C(=O)/C=C/c2ccc(-c3ccccc3)cc2)cc1CSCC(=O)O`, the activity score was -90% (active).

`Cc1c(N=Nc2ccc(N(C)C)cc2)c(=O)n(-c2ccccc2)n1C`: the activity score was -101% (active).

As for `CCOC(=O)c1cc2cc(C)ccc2[nH]1`, the activity score was -132% (active).

For `COc1ccc(-c2nc(-c3ccccc3)no2)c(OC)c1`, the activity score is 68.9%.

For `Cc1c(C(=O)NC2CCCCC2)oc2ccccc12`, the activity score was -82.5% (active).

With `CC(C)c1ccc(NC(=O)Cn2ncc3ccccc32)cc1`, the activity score was -178% (active).

As for `N#Cc1c(NC(=O)C2CCCO2)sc2c1CCCCC2` (centres undefined), the activity score was -161% (active).

With `S=c1[nH]nc(-c2cccnc2)n1/N=C/C(Cl)=C\c1ccccc1`, the activity score is -177% (active).

For the compound `COc1ccc(C)c(Cn2c(-c3nonc3N)nc3ccccc32)c1`, the activity score is 76.2%.

As for `O=S(=O)(c1ccc(Br)cc1)N1CCC(c2nc3ccccc3[nH]2)CC1`, the activity score was 78.3%.

`COc1cc(/C=C(\C#N)c2nc3ccccc3[nH]2)ccc1O`: the activity score is -152% (active).

`Cc1cccc(-n2ncc3c(N4CCc5ccccc54)ncnc32)c1`: the activity score is -164% (active).

In the case of `O=C(Nc1nc2ccc([N+](=O)[O-])cc2s1)c1ccncc1`, the activity score was -104% (active).
